# Cdc25B inh = inhibitors of Cdc25B phosphatase catalytic domain, primary screen, biochemical, OMFP fluorescence. M-phase inducer phosphatase 2 (Homo sapiens), P30305. recombinant Cdc25B, OMFP fluorescence Ex485/Em525. inhibition, %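 (compounds tested at 10 µM final in the well)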. actives 0.1% (n = 65,000); in the data active = inhibition above about 50%
# Target sequence (P30305 whole entry, looked up, the tested form may be a part): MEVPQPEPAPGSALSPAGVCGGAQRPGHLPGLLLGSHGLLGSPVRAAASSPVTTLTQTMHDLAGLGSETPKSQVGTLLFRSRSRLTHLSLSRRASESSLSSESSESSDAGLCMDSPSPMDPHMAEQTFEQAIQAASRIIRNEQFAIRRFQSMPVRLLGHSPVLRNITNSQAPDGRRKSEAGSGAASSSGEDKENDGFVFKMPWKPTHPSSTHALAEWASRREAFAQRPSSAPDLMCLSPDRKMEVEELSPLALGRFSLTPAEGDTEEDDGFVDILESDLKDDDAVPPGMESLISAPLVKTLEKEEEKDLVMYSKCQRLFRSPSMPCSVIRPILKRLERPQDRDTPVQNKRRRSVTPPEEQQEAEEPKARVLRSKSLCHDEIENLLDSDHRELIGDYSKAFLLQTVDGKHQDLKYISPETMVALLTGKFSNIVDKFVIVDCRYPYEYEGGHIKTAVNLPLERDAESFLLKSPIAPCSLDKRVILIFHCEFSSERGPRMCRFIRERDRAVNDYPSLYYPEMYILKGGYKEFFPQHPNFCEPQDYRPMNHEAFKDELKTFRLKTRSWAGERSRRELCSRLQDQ
# Hsp90 inh = tumor Hsp90 inhibitors, primary screen, cell lysate, fluorescence polarization, NCI-N417 lysate; Heat shock protein HSP 90-alpha (Homo sapiens), P07900; actives 0.35% (n = 64,000); AID 429, 2006; inhibition, % at 30 µM; Cy3B-geldanamycin FP displacement;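 active = inhibition above 50%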
# Fluor 339 460 = intrinsic fluorescence of library compounds, ex339/em460 – biochemical, MLSMR library, data from DPM-DC assay, artefact control, profiling panel | compound autofluorescence, ex339/em460 nm, NADH buffer; active compounds read high; 1 = no-compound wells, NADH background | fluorescence fold increase at 10 µM | actives 5.5% (n = 65,000);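 active = at 10 µM, mean starting fluorescence two-fold or more over control wells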;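 note: signal is the first read of a kinetic run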
# Abs 340nm = compound light absorbance at 340 nm, profiling panel, artefact control, biochemical, MLSMR library, data from PS, PMK, MK assays. 65,000 tested, under 10 active. fold change at 10 µM. compound absorbance at 340 nm, fold over control;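 active = at 10 µM dose, initial 340 nm absorbance at least 2 fold that of control wells; inactive = change under 2 fold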;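 note: initial absorbance extrapolated from kinetic A340 decline of NADH oxidation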
# NADH coupling = inhibitors of PK/LDH coupling enzymes, profiling panel, artefact control, biochemical, MLSMR library; coupled PK/LDH NADH assays, four targets; actives 0.02% (n = 65,000); IC50, µM (doses to about 10 µM); AID 774, 2007;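 active = single-dose screening hits from any of four coupled enzyme assays that gave an IC50 when retested across doses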;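 note: the DPM-DC format reads NADH fluorescence rather than 340 nm absorbance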
# MKP-1 inh = MKP-1 phosphatase inhibitors, primary screen, biochemical, in vitro. Dual specificity protein phosphatase 1 (Homo sapiens), P28562. recombinant MKP-1, OMFP hydrolysis fluorescence. inhibition, %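 (compounds tested at a single concentration somewhere between 10 and 100 µM)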. actives 0.15% (n = 65,000). AID 374, 2006;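 active = inhibition above about 50%, limit read from the data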
# A number is an active result; - = inactive; ? = inconclusive; . = no result given. Sampled rows, rich in hits. Any-hit rate of the full collection: about 5.7%.
SMILES,Cdc25B inh,Hsp90 inh,Fluor 339 460,Abs 340nm,NADH coupling,MKP-1 inh
CCN(CC)c1ccc(-c2nn3c(-c4n[nH]c5c4CCC5)nnc3s2)cc1,-,-,2.9,-,-,?
COc1ccccc1OCC(=O)Nc1cccc(-c2nc3ccccc3o2)c1,-,-,-,-,-,-
Cc1ccc2cccc(SCC(=O)N3CCOCC3)c2n1,-,-,2.5,-,-,-
CC(=O)N1CCc2cc(S(=O)(=O)NC(CC(C)C)C(=O)Nc3ccc4c(c3)OCCO4)ccc21 (configuration not stated),-,-,-,-,-,-
CCOC(=O)N1CCC(NC(=O)c2cc3c(-c4ccc(OC)c(OC)c4)nn(C)c3s2)CC1,-,-,2.4,-,-,-
CCCC(=O)Nc1ccc(-c2nc3cc(C)ccc3o2)cc1,-,-,2.3,-,-,-
N#Cc1c(-c2ccco2)cc(C2CC2)nc1N,-,-,2.3,-,-,-
COc1ccc(CCNc2oc(-c3ccco3)nc2C#N)cc1,-,-,2.4,-,-,-
Cc1ccc(C)c(-c2nc3ccc(N)cc3[nH]2)c1,-,-,3,-,-,-
COC(=O)c1c(NC(=O)c2ccc(C)o2)sc2c1CCCCC2,-,-,3.7,-,-,-
N#Cc1nc(-c2ccc(OCc3ccc(Cl)cc3)cc2)oc1N1CCC(C(N)=O)CC1,-,-,-,-,-,-
O=C1NCCCC2c3c(cc(Br)c(O)c3Br)OC12N1CCOCC1 (configuration not stated),-,-,-,-,-,-
COc1ccc(CC(=O)Nc2ccc(-c3nc4cc(C)ccc4o3)c(O)c2)cc1OC,-,-,2.2,-,-,-
Nc1nc(N2CCCCC2)nc2ccccc12,-,-,3.9,-,-,-
COc1ccc2cc(CN(C(=O)Nc3ccccc3)C3CCCC3)c(=O)[nH]c2c1,-,-,-,-,-,-
OCC#CCSc1nnc(-c2ccc(Br)cc2)o1,-,-,-,-,-,-
O=C(NC1=NC2CCCCC2N1)c1ccccc1 (configuration not stated),-,-,-,-,-,-
CCN1CCc2nc(N)oc2CC1,.,-,.,.,.,.
COc1cc(NCCCN(CC(C)C)CC(C)C)c2ncccc2c1Cl,.,-,.,.,.,.
CC1(C)Cc2nc3oc4c(N(CCO)Cc5ccccc5)ncnc4c3cc2CO1,-,-,2.4,-,-,-
O=C(CN1C(=O)c2cccc3cccc1c23)NCc1cccnc1,-,-,-,-,-,-
CC(C)C1C2CCC(C2)C1N (configuration not stated),.,-,.,.,.,.
N#Cc1nc(-c2ccccc2)oc1NCCN1CCCCC1,-,-,3.8,-,-,-
CCN(CC)S(=O)(=O)c1ccc(Nc2nc3ccccc3n3nnnc23)cc1,-,-,3.6,-,-,-
COc1cc(NCC(O)CN(CC(C)C)CC(C)C)c2nc(C)ccc2c1 (configuration not stated),.,-,.,.,.,.
SMILES,Cdc25B inh,Hsp90 inh,Fluor 339 460,Abs 340nm,NADH coupling,MKP-1 inh
COC(=O)c1sc(NC(=O)C2CCCCC2C(=O)O)c(C(=O)OC)c1C (configuration not stated),-,-,-,-,-,-
O=c1c2ccccc2nc2c3ccccc3ncn12,-,.,2.3,-,-,-
O=C(O)CSc1nc2ccc(Cl)cc2[nH]1,-,-,-,-,-,-
Cc1cc(-c2ccco2)c(C#N)c2nc3ccccc3n12,-,.,2.2,-,-,-
Cc1ccc2nc(Nc3ccccc3)c(/C=N/O)c(=O)n2c1,-,-,-,-,-,-
COc1ccc(C2CC(c3cccs3)n3nc(N)nc3N2)cc1 (configuration not stated),-,-,2,-,-,-
CCCn1nc(NC(=O)c2ccco2)c2cc3ccc(C)cc3nc21,-,-,3.9,-,-,-
O=C(NCc1ccco1)C1CC(=O)N(c2ccc(O)cc2)C1 (configuration not stated),-,-,-,-,-,-
